In PubChem BioAssay AID802 (Columbia University Molecular Screening Center, 2007):
Out of some 95,000 compounds screened, about 460 (0.48%) were called active. The full list was thinned out, with actives kept by preference. A number with no mark means an inactive call.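 How the source made its calls: active means inhibition above the batch mean plus 3 SD, with images confirmed as a hit by eye (cut at about 37% in these data); inconclusive means inhibition above that limit but hit not confirmed in images; inactive means inhibition not above that limit.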

assay: blockers of endothelial VCAM-1 upregulation by TNFa – imaging, HUVEC, TNFa stimulus, immunofluorescence, primary screen (AID 802); conditions: HUVEC TNFa-induced VCAM-1 immunofluorescence, high-content imaging; at 2 µM; stronger effect = higher value;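 further: 0% = TNF-stimulated DMSO wells and 100% = unstimulated control wells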

| SMILES | inhibition |
| --- | --- |
| Cc1ccc2nc(SCc3nnc(-c4ccccc4[N+](=O)[O-])o3)c(C#N)cc2c1 | 6% |
| COc1ccc(OC)c(/C=N/NC(=O)CSc2nnc(C)n2-c2ccccc2)c1 | 0.9% |
| CC(C)C(=O)N1CCN(c2nc(-c3ccccc3)c3c(c2C#N)CC(C)(C)OC3)CC1 | 36.7% (active) |
| Cc1ccc(C2(C(F)(F)F)N=C3Sc4cc(C)cc(C)c4N3C(=O)N2)cc1 (stereo unspecified) | 7.1% |
| CCNC(=O)c1sccc1-n1cccc1 | 32% |
| O=C(Nc1ccc(Cl)cc1)c1ccsn1 | -10% |
| COc1ccc(C(=O)NN(C)c2nc(-c3ccccc3)cc(C)c2S(C)(=O)=O)cc1 | 16.7% |
| Cc1ccc(/C=N/NC(=O)c2sccc2OCc2ccc(F)cc2)cc1 | 4% |
| COc1cc(CC(=O)NCc2cccs2)cc(OC)c1OC | 4.1% |
| CCC(C)(C)n1nnnc1CN1CCN(c2nc3ccc(C)cc3cc2C#N)CC1 | 3.1% |
| Cc1cc(C)n(-c2cc(Oc3ccccc3)ncn2)n1 | 13.4% |
| O=C(c1ccccc1)C(Cn1cncn1)C(Sc1ccccc1)c1ccccc1 (stereo unspecified) | 0.1% |
| Cc1cc(C)c2c(-n3cccc3)c(NC(=O)OCc3ccccc3)sc2n1 | 25.4% |
| CC(C)c1ccc(/C=C/C(=O)NNC(=O)c2cccnc2)cc1 | -5.5% |
| COc1ccc(Nc2ncc(C(=O)N3CCN(c4ccccc4OC)CC3)c3ccccc23)cc1 | 26.1% |
| CCOc1ccc(NC(=O)CCS(=O)(=O)c2ccc3c(c2)CCCN3C(=O)CC)cc1 | 0.8% |

| SMILES | inhibition |
| --- | --- |
| O=C(Cn1ccc([N+](=O)[O-])n1)NCc1cccs1 | 7.9% |
| COc1ccc(C2C(C(C)=O)=C(O)C(=O)N2c2nccs2)cc1 (stereo unspecified) | 12.3% |
| c1ccc(CSc2nnc(-c3ccco3)n2Cc2ccccc2)cc1 | -1.6% |
| Cc1ccc(Nc2nc(C)cc(C)c2C(N)=O)cc1 | 7.1% |
| Cc1c(NC(=O)/C=C/C(=O)O)cccc1[N+](=O)[O-] | 3.3% |
| Cn1c2c(c(=O)n(C)c1=O)[C@@H]1c3c(ccc4ccccc34)OC[C@@H]1CO2 | -9% |
| O=C(Cc1ccc(-n2c(=O)[nH]c3ccccc3c2=O)cc1)N1CCN(c2cccc(Cl)c2)CC1 | 1.3% |
| Cc1cccc(-n2cnc(C(=O)Nc3cccnc3)c2)n1 | -5.1% |
| CCCNC(=O)NCc1ccc(N2CCCC2=O)cc1 | 3.5% |
| O=C(NC(Nc1nc2ccc([N+](=O)[O-])cc2s1)(C(F)(F)F)C(F)(F)F)c1ccccc1 | 88.1% (active) |
| NC(=O)COc1ccc(/C=N/NC(=O)C2CCCN2S(=O)(=O)c2ccc(Cl)cc2)cc1 (stereo unspecified) | 17.1% |
| CC1CC(C)CN(S(=O)(=O)c2cccc(C(=O)N3C(=O)c4cccc(N)c4C3=O)c2)C1 (stereo unspecified) | -20.1% |
| O=C(N/N=C\c1ccc(-c2ccc(Cl)c(Cl)c2)o1)C(=O)N1CCCC1 | -4.3% |
| Cc1ccc(-c2nn(C(C)(C)C)c3ncnc(N)c23)cc1 | 40.8% (active) |
| COc1ccc(CCN(Cc2cc3cccc(C)c3[nH]c2=O)C(=O)N2CCCC2)cc1OC | 91.4% (active) |
